Records with an inconclusive call do not appear. Unmarked numbers belong to inactive results. Calls of active or inactive are those of the source. Calls follow the shape of the dose curve; as a rule, active = well fitted cell-killing curve with a large enough effect in the repeat runs; inconclusive = weak or mixed curves, or effect the other way; inactive = no such curve, though single readings can be large or run the other way.
Assay: qHTS assay to identify small molecule antagonists of the glucocorticoid receptor (GR) signaling pathway - cell viability counter screen (AID 720693); also: nearly all actives have a fitted effect of over 55% in size
Details: GR-bla HeLa viability, CellTiter-Glo luminescence, 18 h, with 5 nM dexamethasone present; series mostly up to 58.5 µM; viability change, negative = cytotoxic: at the top concentration
With CCN(CC)CC#CCOC(=O)C(O)(c1ccccc1)C1CCCCC1 (stereo not drawn) the “viability change, negative = cytotoxic” value was 12.3%. With CC(=O)O[C@H]1C[C@@H]2CC[C@@H]3[C@H](CC[C@@]4(C)[C@H]3C[C@H]([N+]3(C)CCCCC3)[C@@H]4OC(C)=O)[C@@]2(C)C[C@@H]1[N+]1(C)CCCCC1 the “viability change, negative = cytotoxic” value was 8.56%. In the case of CCN(CC)CCOC[C@H]1O[C@@H](O)[C@H](OCCN(CC)CC)[C@@H](O)[C@@H]1O, the “viability change, negative = cytotoxic” value is reported as -5.45%. In the case of CN=C(N)NCCC[C@H](N)C(=O)O, the Potency is reported as “inactive”. For CSCC[C@H](NC(=O)[C@H](Cc1ccc(OS(=O)(=O)O)cc1)NC(=O)[C@@H](N)CC(=O)O)C(=O)NCC(=O)N[C@@H](Cc1c[nH]c2ccccc12)C(=O)N[C@@H](CCSC)C(=O)N[C@@H](CC(=O)O)C(=O)N[C@@H](Cc1ccccc1)C(N)=O, the Potency was “inactive”. For CCOC(=O)COc1ccc2c(=O)cc(-c3ccccc3)oc2c1, the Potency was “inactive”. With CC[C@@H](C)[C@H](N)C(=O)O the “viability change, negative = cytotoxic” value was 6.36%. With CCCCCCCCCCCC[n+]1ccc2ccccc2c1 the Potency was 9.52 µM (active). For O=C1CC[C@@H](C(=O)N[C@H]2C[C@@H]2c2ccccc2)N1, the “viability change, negative = cytotoxic” value was -0.6%. With CC(C)(S)C(=O)N[C@@H](CS)C(=O)O the Potency was “inactive”. In the case of CC(C)(C)C(=O)OCC(=O)[C@H]1CC[C@H]2[C@@H]3CCC4=CC(=O)CC[C@]4(C)[C@H]3CC[C@]12C, the “viability change, negative = cytotoxic” value is reported as -4.62%. For NC[C@H]1O[C@H](O[C@H]2[C@H](O)[C@@H](O[C@H]3O[C@H](CO)[C@@H](O)[C@H](N)[C@H]3O)[C@H](N)C[C@@H]2N)[C@H](N)C[C@@H]1O, the “viability change, negative = cytotoxic” value was 10.2% [at 27 µM]. In the case of C/C(=C\C(=O)OCCCCCCCCC(=O)O)C[C@@H]1OC[C@H](C[C@@H]2O[C@H]2[C@@H](C)[C@H](C)O)[C@@H](O)[C@H]1O, the “viability change, negative = cytotoxic” value is reported as 5.09%.
% is scaled to controls: 0 for no effect and ±100 for the full control effect; potency is read from the fitted curve at half-maximal effect.
